{"source": "PubChem BioAssay (EPA / NIEHS)", "note": "Results filed as inconclusive are left out. Calls of active or inactive are those of the source. The calls were made as follows, unless noted: active = hit-call score of the fitted dose curve at least 0.9, where 1 is the maximum; inactive = score below 0.9."}
{"biological_target": "human Thyroid Receptor alpha (THRa1), THRA (gene 7067) (UniProt P10827)", "sequence (P10827 whole entry, looked up, the tested form may be a part)": "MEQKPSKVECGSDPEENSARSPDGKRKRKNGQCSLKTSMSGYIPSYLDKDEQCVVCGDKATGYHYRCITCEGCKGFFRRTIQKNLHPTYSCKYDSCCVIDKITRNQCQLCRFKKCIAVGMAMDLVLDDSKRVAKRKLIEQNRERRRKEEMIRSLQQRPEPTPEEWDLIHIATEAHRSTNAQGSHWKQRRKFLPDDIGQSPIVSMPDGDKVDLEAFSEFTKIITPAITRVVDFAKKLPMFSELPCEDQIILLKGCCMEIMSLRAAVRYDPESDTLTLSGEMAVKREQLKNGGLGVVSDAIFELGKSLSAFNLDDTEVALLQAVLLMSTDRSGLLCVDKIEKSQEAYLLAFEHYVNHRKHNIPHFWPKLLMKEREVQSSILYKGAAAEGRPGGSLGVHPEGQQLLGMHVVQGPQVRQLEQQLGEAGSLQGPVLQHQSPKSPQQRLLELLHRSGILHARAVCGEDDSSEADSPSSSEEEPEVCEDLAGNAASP", "experiment": "ATG_THRa1_TRANS: Attagene TRANS-FACTORIAL HepG2 Assay for human Thyroid Receptor alpha (THRa1) (AID 2283014; active = hit-call score of the fitted dose curve at least 0.9, where 1 is the maximum)", "settings": "not given", "in_short": "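HepG2 cells transiently transfected with multiplexed GAL4-UAS reporter units for exogenous chimeric THRa1-Gal4; reporter mRNA measured 24 h after dosing by RT-PCR, 6-FAM labelling, HpaI digestion and capillary electrophoresis. Gain-of-signal fitted versus DMSO baseline.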"}
{"smiles": "O=C1C(Cl)=C(Cl)C(=O)C(Cl)=C1Cl", "outcome": "inactive"}
{"smiles": "N#CCCCCC#N", "outcome": "inactive"}
{"smiles": "CC1CCC(=O)O1", "note": "(configuration not stated)", "outcome": "inactive"}
{"smiles": "CC(C)(c1cc(Cl)c(O)c(Cl)c1)c1cc(Cl)c(O)c(Cl)c1", "outcome": "inactive"}
{"smiles": "O=C(NCNC(=O)NC1C(=O)NC(=O)N1CO)NC1C(=O)NC(=O)N1CO", "note": "(configuration not stated)", "outcome": "inactive"}
{"smiles": "CCC1CCC(=O)O1", "note": "(configuration not stated)", "outcome": "inactive"}
{"smiles": "C=COCCCl", "outcome": "inactive"}
{"smiles": "CC[N+](=O)[O-]", "outcome": "inactive"}
{"smiles": "CC(Cc1ccc(C(C)(C)C)cc1)CN1C[C@@H](C)O[C@@H](C)C1", "note": "(some centres not stated)", "outcome": "inactive"}
{"smiles": "[Cl-].[Cl-].[Cl-].[Yb+3]", "outcome": "inactive"}
{"smiles": "CCOC(=O)N(C)N=O", "outcome": "inactive"}
{"smiles": "O=CNC(N1CCN(C(NC=O)C(Cl)(Cl)Cl)CC1)C(Cl)(Cl)Cl", "note": "(configuration not stated)", "outcome": "inactive"}
{"smiles": "CCC[N+](=O)[O-]", "outcome": "inactive"}
{"smiles": "CC=Cc1ccc2c(c1)OCO2", "outcome": "inactive"}
{"smiles": "O=S(=O)(c1ccccc1)c1ccccc1", "outcome": "inactive"}
{"smiles": "CCN(CC)C(=S)S", "outcome": "inactive"}
{"smiles": "N#CC(c1ccccc1)c1ccccc1", "outcome": "inactive"}
{"read-out": "E-selectin (Homo sapiens) (UniProt P16581)", "experiment": "BSK_3C_Eselectin: BioMAP Diversity Plus: 3C Assay for Eselectin Biomarker Activity (AID 2283015);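 as to outcome: cell surface E-selectin protein quantified by ELISA 24 h after dosing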", "settings": "primary human endothelial cells (HUVEC); actives raise or lower the signal", "in_short": "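Primary human umbilical vein endothelial cells (3C system) were dosed with chemical and cell-surface E-selectin measured by ELISA 24 h later. Bidirectional curve fitting used DMSO as negative control and baseline.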"}
{"smiles": "O=C1C(Cl)=C(Cl)C(=O)C(Cl)=C1Cl", "AC50": "10.3 µM (active)"}
{"smiles": "N#CCCCCC#N", "outcome": "inactive"}
{"smiles": "CC(C)(c1cc(Cl)c(O)c(Cl)c1)c1cc(Cl)c(O)c(Cl)c1", "AC50": "12 µM (active)"}
{"smiles": "COCC(=O)N(c1c(C)cccc1C)N1CCOC1=O", "outcome": "inactive"}
{"smiles": "CC(C)CCCCCCCOP(=O)(Oc1ccccc1)Oc1ccccc1", "AC50": "20 µM (active)"}
{"smiles": "C=CCN(CC=C)C(=O)C(Cl)Cl", "outcome": "inactive"}
{"smiles": "c1ccc(Nc2ccc3ccccc3c2)cc1", "AC50": "13.8 µM (active)"}
{"smiles": "Cc1ccc(OP(=O)(Oc2ccc(C)cc2)Oc2ccc(C)cc2)cc1", "note": "(tested in a mixture with another compound)", "outcome": "inactive"}
{"smiles": "O=S(=O)(c1ccccc1)c1ccccc1", "outcome": "inactive"}
{"smiles": "CC(=O)/C=C/c1ccccc1", "outcome": "inactive"}
{"read-out": "Interleukin-1 alpha (IL1a), IL1A (gene 3552)", "experiment": "BSK_BE3C_IL1a: BioMAP Diversity Plus: BE3C Assay for Interleukin-1 alpha (IL1a) Biomarker Activity (AID 2283016)", "settings": "primary human bronchial epithelial cells; actives raise or lower the signal", "in_short": "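Signal from IL-1a ELISA, taken 24 h after chemical dosing of human bronchial epithelial cells, is compared with DMSO as baseline using bidirectional curve fitting.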"}
{"smiles": "O=C1C(Cl)=C(Cl)C(=O)C(Cl)=C1Cl", "AC50": "30.5 µM (active)"}
{"smiles": "N#CCCCCC#N", "outcome": "inactive"}
{"smiles": "CC(C)(c1cc(Cl)c(O)c(Cl)c1)c1cc(Cl)c(O)c(Cl)c1", "AC50": "5.29 µM (active)"}
{"smiles": "COCC(=O)N(c1c(C)cccc1C)N1CCOC1=O", "outcome": "inactive"}
{"smiles": "CC(C)CCCCCCCOP(=O)(Oc1ccccc1)Oc1ccccc1", "AC50": "5.34 µM (active)"}
{"smiles": "C=CCN(CC=C)C(=O)C(Cl)Cl", "outcome": "inactive"}
{"smiles": "c1ccc(Nc2ccc3ccccc3c2)cc1", "AC50": "20 µM (active)"}
{"smiles": "Cc1ccc(OP(=O)(Oc2ccc(C)cc2)Oc2ccc(C)cc2)cc1", "note": "(tested in a mixture with another compound)", "outcome": "inactive"}
{"smiles": "O=S(=O)(c1ccccc1)c1ccccc1", "outcome": "inactive"}
{"smiles": "CC(=O)/C=C/c1ccccc1", "outcome": "inactive"}
{"read-out": "Monocyte Chemoattractant Protein-1 (MCP1), CCL2 (gene 6347)", "experiment": "BSK_3C_MCP1: BioMAP Diversity Plus: 3C Assay for Monocyte Chemoattractant Protein-1 (MCP1) Biomarker Activity (AID 2283017)", "settings": "primary human endothelial cells (HUVEC); actives raise or lower the signal", "in_short": "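Primary human umbilical vein endothelial cells (3C system) were exposed to test chemical for 24 h, after which MCP-1 was quantified by ELISA. Activity was fitted bidirectionally against DMSO as negative control and baseline.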"}
{"smiles": "O=C1C(Cl)=C(Cl)C(=O)C(Cl)=C1Cl", "AC50": "12.4 µM (active)"}
{"smiles": "N#CCCCCC#N", "outcome": "inactive"}
{"smiles": "CC(C)(c1cc(Cl)c(O)c(Cl)c1)c1cc(Cl)c(O)c(Cl)c1", "AC50": "12.3 µM (active)"}
{"smiles": "COCC(=O)N(c1c(C)cccc1C)N1CCOC1=O", "outcome": "inactive"}
{"smiles": "CC(C)CCCCCCCOP(=O)(Oc1ccccc1)Oc1ccccc1", "AC50": "10.7 µM (active)"}
{"smiles": "C=CCN(CC=C)C(=O)C(Cl)Cl", "outcome": "inactive"}
{"smiles": "c1ccc(Nc2ccc3ccccc3c2)cc1", "AC50": "26 µM (active)"}
{"smiles": "Cc1ccc(OP(=O)(Oc2ccc(C)cc2)Oc2ccc(C)cc2)cc1", "note": "(tested in a mixture with another compound)", "AC50": "20 µM (active)"}
{"smiles": "O=S(=O)(c1ccccc1)c1ccccc1", "outcome": "inactive"}
{"smiles": "CC(=O)/C=C/c1ccccc1", "outcome": "inactive"}
{"read-out": "Human Leukocyte Antigen - DR isotype (HLADR), HLA-DRA (gene 3122)", "experiment": "BSK_3C_HLADR: BioMAP Diversity Plus: 3C Assay for Human Leukocyte Antigen - DR isotype (HLADR) Biomarker Activity (AID 2283019)", "settings": "primary human endothelial cells (HUVEC); actives raise or lower the signal", "in_short": "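Primary human umbilical vein endothelial cells (3C system) were dosed with compound and cell-surface HLA-DR was quantified by ELISA at 24 h. Activity was fitted bidirectionally against DMSO as negative control and baseline.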"}
{"smiles": "O=C1C(Cl)=C(Cl)C(=O)C(Cl)=C1Cl", "AC50": "6.64 µM (active)"}
{"smiles": "N#CCCCCC#N", "outcome": "inactive"}
{"smiles": "CC(C)(c1cc(Cl)c(O)c(Cl)c1)c1cc(Cl)c(O)c(Cl)c1", "AC50": "10.2 µM (active)"}
{"smiles": "COCC(=O)N(c1c(C)cccc1C)N1CCOC1=O", "outcome": "inactive"}
{"smiles": "CC(C)CCCCCCCOP(=O)(Oc1ccccc1)Oc1ccccc1", "AC50": "6.74 µM (active)"}
{"smiles": "C=CCN(CC=C)C(=O)C(Cl)Cl", "outcome": "inactive"}
{"smiles": "c1ccc(Nc2ccc3ccccc3c2)cc1", "AC50": "31.1 µM (active)"}
{"smiles": "Cc1ccc(OP(=O)(Oc2ccc(C)cc2)Oc2ccc(C)cc2)cc1", "note": "(tested in a mixture with another compound)", "AC50": "20 µM (active)"}
{"smiles": "O=S(=O)(c1ccccc1)c1ccccc1", "outcome": "inactive"}
{"smiles": "CC(=O)/C=C/c1ccccc1", "AC50": "26.9 µM (active)"}
{"read-out": "Interleukin-8 (IL8), CXCL8 (gene 3576)", "experiment": "BSK_3C_IL8: BioMAP Diversity Plus: 3C Assay for Interleukin-8 (IL8) Biomarker Activity (AID 2283020)", "settings": "primary human endothelial cells (HUVEC); actives raise or lower the signal", "in_short": "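Endothelial primary cells of human umbilical vein origin are dosed with chemical; after 24 h the IL-8 biomarker is measured by ELISA, and concentration–response is fitted in both directions versus DMSO.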"}
{"smiles": "O=C1C(Cl)=C(Cl)C(=O)C(Cl)=C1Cl", "AC50": "20 µM (active)"}
{"smiles": "N#CCCCCC#N", "outcome": "inactive"}
{"smiles": "CC(C)(c1cc(Cl)c(O)c(Cl)c1)c1cc(Cl)c(O)c(Cl)c1", "AC50": "20 µM (active)"}
{"smiles": "COCC(=O)N(c1c(C)cccc1C)N1CCOC1=O", "outcome": "inactive"}
{"smiles": "CC(C)CCCCCCCOP(=O)(Oc1ccccc1)Oc1ccccc1", "AC50": "20 µM (active)"}
{"smiles": "C=CCN(CC=C)C(=O)C(Cl)Cl", "outcome": "inactive"}
{"smiles": "c1ccc(Nc2ccc3ccccc3c2)cc1", "AC50": "31.9 µM (active)"}
{"smiles": "Cc1ccc(OP(=O)(Oc2ccc(C)cc2)Oc2ccc(C)cc2)cc1", "note": "(tested in a mixture with another compound)", "outcome": "inactive"}
{"smiles": "O=S(=O)(c1ccccc1)c1ccccc1", "outcome": "inactive"}
{"smiles": "CC(=O)/C=C/c1ccccc1", "outcome": "inactive"}
